Screening results: PubChem BioAssay, several laboratories
Most compounds without a hit are left out; they make up all but 3.1% or so of the library.
Peg3 prom inh: Peg3 promoter-driven luciferase inhibitors, primary screen, cell-based, HeLa, luciferase luminescence; HeLa PEG-Prom luciferase reporter, overnight; inhibition, % at 20 µM; 360,000 compounds, 1.7% hits; AID 588405, 2011;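 active = inhibition of at least 50% at 20 µM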
KKLEB tox: cytotoxicity in KKLEB CF airway cells, primary screen, cytotoxicity control for CF NF-kB inhibitor project, cell-based, uHTS, fluorescence assay plates. KKLEB CF airway cells viability, ATPlite luminescence, overnight; stronger effect = lower value; cells stimulated with P. aeruginosa culture filtrate. activity change (cytotoxicity), % at 5 µM. 360,000 compounds, 0.36% hits;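 active = corrected activity change at or below -50% at 5 µM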
CF NFkB inh: inhibitors of PAF-induced NF-kB signaling, primary screen, cell-based, GFP fluorescence, uHTS; KKLEB NF-kB-GFP reporter, GFP fluorescence overnight; inhibition, % at 5 µM; 360,000 compounds, 0.86% hits; AID 588850, 2011;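 active = at least 50% inhibition at 5 µM, scaled per plate between neutral and stimulator controls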;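 also: PAF is a Pseudomonas aeruginosa culture filtrate used as stimulus; plate controls were PAF-stimulated DMSO wells for no effect and unstimulated DMSO wells for full effect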
ABHD5 PLIN5 PPI: ABHD5-PLIN5 interaction inhibitors, primary screen, cell lysate, split luciferase complementation, luminescence. Perilipin-5 (Homo sapiens) + 1-acylglycerol-3-phosphate O-acyltransferase ABHD5 (Homo …. 360,000 compounds, 0.78% hits. inhibition, % at 4 µM. Split G. princeps luciferase complementation, 4 h;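 active = inhibition above the mean inhibition across every tested compound plus 3 SD, cut at about 22% in these data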;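 also: 0% = DMSO only wells and the 100% control is not disclosed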
HIF-2a block: HIF-2a reporter inhibitors, primary screen, luminescence, 786-0 RCC cells; 786-0 RCC cells HIF-2a reporter, luciferase luminescence, overnight; inhibition, % at 18.8 µM; 360,000 compounds, 0.72% hits; AID 624352, 2012;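 active = inhibition of the luminescence signal of 40% or more relative to plate controls, in a single-dose primary screen at 18.75 µM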
MITF TRPM1 inh: inhibitors of MITF-dependent TRPM1 promoter reporter, primary screen, cell-based, SK-MEL-5, single point, luciferase; AID 488899, 2010; SK-MEL-5 TRPM1 promoter luciferase, 24 h; inhibition, % at 12.5 µM; 330,000 compounds, 0.83% hits;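 active = mean inhibition across replicates of 60% or more, whatever share of single replicates reaches that level; inconclusive = some that reach 60%, reason not given; inactive = mean inhibition across replicates below 60%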
ABHD5 PLIN5 conf: ABHD5-PLIN5 interaction inhibitors, confirmation, biochemical, luminescence | 2,200 compounds, 67% hits | inhibition, % at 4 µM | AID 651612, 2012 | shares compounds with ABHD5 PLIN5 PPI; in the data active = inhibition above about 23%;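 also: 0% = DMSO vehicle wells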
HNF4 split-luc: HNF4 dimerization inhibitors, counter-screen for ABHD5-PLIN5 interaction inhibitor project, biochemical, split-luciferase complementation, luminescence; inhibition, % at 4 µM; shares compounds with ABHD5 PLIN5 PPI; AID 651674, 2012; 2,200 compounds, 77% hits;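 active = mean inhibition across replicate wells exceeding the computed hit threshold, cut at about 13% in these data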;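 also: light from luciferase halves that rejoin when HNF4 fusion proteins dimerize; 0% = DMSO only wells and the 100% control is not given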
Target sequence (P41235 whole entry, looked up, the tested form may be a part): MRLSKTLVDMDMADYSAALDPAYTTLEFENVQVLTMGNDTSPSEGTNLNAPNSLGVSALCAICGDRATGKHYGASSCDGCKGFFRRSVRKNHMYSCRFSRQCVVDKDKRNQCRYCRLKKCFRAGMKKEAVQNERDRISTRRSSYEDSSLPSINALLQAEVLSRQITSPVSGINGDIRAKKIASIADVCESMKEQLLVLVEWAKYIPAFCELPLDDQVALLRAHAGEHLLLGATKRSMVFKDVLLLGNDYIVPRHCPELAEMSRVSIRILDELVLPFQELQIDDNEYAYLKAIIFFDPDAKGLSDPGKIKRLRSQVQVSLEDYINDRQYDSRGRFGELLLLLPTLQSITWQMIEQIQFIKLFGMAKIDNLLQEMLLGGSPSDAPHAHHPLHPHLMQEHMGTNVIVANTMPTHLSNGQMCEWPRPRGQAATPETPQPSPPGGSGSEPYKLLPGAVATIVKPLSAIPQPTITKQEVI
The depositor's hits bear a star; ? = inconclusive; . = not tested or not shown.

SMILES	Peg3 prom inh	KKLEB tox	CF NFkB inh	ABHD5 PLIN5 PPI	HIF-2a block	MITF TRPM1 inh	ABHD5 PLIN5 conf	HNF4 split-luc
C=CC(=O)N1C/C(=C/c2ccc(Cl)cc2)C(=O)/C(=C\c2ccc(Cl)cc2)C1	103*	-97*	87*	94*	83*	98*	104*	110*
COC(=O)C1=C(C)N(Cc2ccccc2)C(=NCC(C)C)N[C@H]1c1cccc(C(F)(F)F)c1	103*	-3	24	24*	-9	96*	14	2
O=C1C(Nc2ccccc2)=C(NS(=O)(=O)c2ccccc2)C(=O)c2ccccc21	2	14	31	-9	-4	51	.	.
CC(C)C(C(=O)NCC1CCCO1)N(Cc1ccccc1)C(=O)CNS(=O)(=O)c1ccccc1 (stereo not given)	7	2	9	0	2	-7	.	.
CN1C/C(=C/c2ccsc2)C(=O)/C(=C/c2ccsc2)C1	36	8	-39	56*	47*	87*	79*	66*
Oc1ccccc1C1NN=C(c2ccccc2)S1 (stereo not given)	-182	-16	9	-9	-146	-10	.	.
COC(=O)c1ccc(-n2c(C)cc(C(=O)CSc3ccc(NC(C)=O)cc3)c2C)cc1	7	11	-19	-3	5	-2	.	.
O=C(Oc1ccccc1/C=C\C(=O)c1cc2ccccc2o1)c1ccccc1	-107	-7	14	30*	-159	-11	99*	101*
COc1ccc(-c2csc(/C(C#N)=C/Nc3cc4oc5ccccc5c4cc3OC)n2)cc1	-11	8	-10	1	-8	-2	.	.
COc1ccc(OC(=O)c2cccc([N+](=O)[O-])c2)c(C(=O)/C=C/c2cccs2)c1	-81	-8	8	42*	-48	2	57*	53*
CNC(=S)N(C)/N=C1/C(=O)N(Cc2c(Cl)cccc2Cl)c2ccccc21	27	12	23	27*	11	.	-4	16*
COc1cccc(/C=C/c2[nH]c(=O)[nH]c(=O)c2[N+](=O)[O-])c1O	20	6	4	32*	20	-3	78*	80*
CC(=O)c1ccc(OCC(C)Oc2ccc(C#N)cc2)cc1 (stereo not given)	3	-10	15	2	12	8	.	.
CC(C)NC(C(=O)Nc1cc(Cl)cc(Cl)c1)c1ccccc1 (stereo not given)	2	-21	7	54*	12	10	9	4
CC(C)(C)c1ccc(/C=C/C(=O)c2ccc(NC3=NCCCS3)cc2)cc1	-13	-2	24	50*	2	16	57*	38*
CCc1nnc(NC(=O)CCC(=O)Nc2ccc(OC)cc2OC)s1	2	8	12	-11	14	6	.	.
COc1ccc(CCNC(=O)Cc2ccccc2)cc1OC	5	2	-6	4	9	-7	.	.
Cc1ccc2nc(-c3ccc(NC(=O)CN4CCN(C(=O)c5ccco5)CC4)cc3)sc2c1	-256	12	-5	27*	-284	-42	20	7
Cc1noc(C)c1S(=O)(=O)N1CCN(c2ccccc2Cl)CC1	16	-7	26	-9	20	1	.	.
CC(C)(C)OC(=O)CC1(C#N)c2ccccc2C(Br)=CN1C(=O)c1ccccc1 (stereo not given)	26	5	16	-1	6	9	.	.
CC(NC(=O)Nc1ccc([N+](=O)[O-])cc1)C(c1cccs1)N1CCCC1 (stereo not given)	-10	1	-5	2	-11	-15	.	.
O=C(CSc1nnc(CNC(=O)c2ccco2)o1)Nc1cccc(Cl)c1	0	0	-8	-4	13	8	.	.
CCc1ccc(/C=C2/SC(=S)N(CCCC(=O)Nc3ccccc3C(=O)O)C2=O)cc1	34	4	12	-3	12	27	.	.
CC(O)(c1ccc(F)c(F)c1)c1nc(-c2cccc(C(F)(F)F)c2)cs1 (stereo not given)	10	-17	-1	-15	5	.	.	.
O=C(CCCN1C(=O)S/C(=C\C=C\c2ccccc2)C1=O)Nc1ccc(C(=O)O)cc1	-58	5	-7	34*	-145	-28	19	20*
SMILES	Peg3 prom inh	KKLEB tox	CF NFkB inh	ABHD5 PLIN5 PPI	HIF-2a block	MITF TRPM1 inh	ABHD5 PLIN5 conf	HNF4 split-luc
CC(=O)N1CCN(c2ccc(NC(=O)c3ccco3)cc2Cl)CC1	-82	8	-17	1	-120	-25	.	.
O=C1/C(=C/c2cccnc2)CC/C1=C\c1cccnc1	2	12	-20	42*	35	2	72*	50*
CC(=O)OCC1=C(C(=O)O)N2C(=O)C(NC(=O)c3ccc(COc4c(C)cccc4Cl)o3)C2SC1 (stereo not given)	5	17	-1	25*	13	-4	18	17*
Cc1nonc1OCCCNc1ccc([N+](=O)[O-])cc1Cl	-127	6	-8	0	-234	-59	.	.
CCc1ccc2[nH]c(=O)c(CN(Cc3ccccc3OC)Cc3nnnn3Cc3ccco3)cc2c1	0	-1	3	32*	-26	7	6	10
O=C1NC(=O)/C(=C/c2ccc(N3CCOCC3)o2)N1	10	8	-13	29*	12	-6	27*	47*
O=C1C=CC2(C=C1)O[C@H](Cc1ccccc1)[C@@H](Cc1ccccc1)O2	108*	-98*	96*	98*	92*	97*	103*	109*
CC(=O)OCC1=C(C(=O)O)N2C(=O)C(NC(=O)CCn3nc(C(F)(F)F)c(Br)c3C3CC3)C2SC1 (stereo not given)	-1	2	-5	47*	21	-11	42*	8
CCC(=O)Nc1ccc(/C=C(\C(C)=O)C(=O)c2ccccc2)cc1	-35	-3	5	28*	-7	16	44*	51*
CSc1ccc(Cl)c(C(=O)OCC(=O)NCc2ccco2)c1	-2	12	-7	34*	13	-1	17	18*
COc1ccncc1-c1ccc(C2=CC(=O)CC(C)(C)C2=O)cc1	-203	11	-1	8	-218	.	.	.
